From PubChem BioAssay
Potency and affinity values are given separately. Active and inactive are the calls of the source. How the calls were made is not given here.

Each compound was assayed against Plasmodium falciparum protein kinase 6 (PK6, PF3D7_1337100) (UniProt Q8IDW1) (assay: PfPK6 kinase inhibitors, biochemical, TCAMS library (AID 1159586)). Settings: recombinant PfPK6, Kinase-Glo ATP depletion luminescence.
Plasmodium falciparum protein kinase 6 (PK6, PF3D7_1337100), sequence (Q8IDW1 1-305): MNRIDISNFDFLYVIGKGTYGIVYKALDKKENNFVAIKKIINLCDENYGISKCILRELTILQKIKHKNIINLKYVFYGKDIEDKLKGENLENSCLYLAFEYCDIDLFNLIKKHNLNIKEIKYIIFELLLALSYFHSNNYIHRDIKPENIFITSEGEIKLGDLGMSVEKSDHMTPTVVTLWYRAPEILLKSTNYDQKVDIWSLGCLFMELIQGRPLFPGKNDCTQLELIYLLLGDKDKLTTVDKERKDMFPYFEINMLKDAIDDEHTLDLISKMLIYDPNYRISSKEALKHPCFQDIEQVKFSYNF

outcome, inactive:
CC(C)(C)c1ccc(NC(=O)c2ccc(CN3CCCN(Cc4cccc(Cl)c4)CC3)cc2)cc1
CC1(C)[C@H]2CC[C@@H](CNc3nc(NCCc4cnc[nH]4)nc(Nc4ccc5c(c4)OCO5)n3)[C@@H]1C2
Cc1cc(C2CCN(CCCCNC(=O)c3ccc(NC(=O)c4ccc(Cl)cc4)cc3)CC2)c(C)cc1OCc1ccccn1
Oc1ccc(CCCNc2nc(NCc3ccccc3-c3ccccc3)nc(NC3CCNCC3)n2)cc1
CCC(=Cc1cccc([N+](=O)[O-])c1)C(=O)NCC1CCN(c2nc(N)c3cc(OC)c(OC)cc3n2)CC1
NCCCCc1c(-c2ccc(Cl)c(Cl)c2)[nH]c2ccc(Cl)cc12
CCCCN(C(=O)c1ccccc1C)c1nnc(-c2ccccc2C)s1
Cc1cccc2[nH]c(-c3ccc(-c4cccc(NC(=O)COc5ccccc5C(N)=O)c4)s3)nc12
COc1ccc2nccc([C@@H](O)CN3CCC(NC(=O)c4nc(Cl)c(Cl)c(N)c4Cl)CC3)c2c1
Cc1cc(N2CCCC2)nc(Nc2ccc(NC(=O)c3ccc(Br)o3)cc2)n1
Cn1c(=N)cc(-c2ccc(Br)cc2)c2c(=O)[nH]c(N)nc21
CCC(C)(C)NC(=O)C(c1cccc(OC)c1)N(C(=O)CNC(=O)c1cccs1)c1ccc2c(c1)OCCO2 (stereo not given)
Oc1ccccc1CCNCC1CCc2ccccc2C1 (stereo not given)
COc1ccc2nccc([C@@H](O)CN3CCC(NCc4ccc(OC)c(NC=O)c4)CC3)c2c1
CCCN(Cc1ccc(OCC)cc1)Cc1cc(=O)c2cc(Cl)ccc2[nH]1
